# Measured values reported in PubChem BioAssay AID1063 (University of Pittsburgh Molecular Library Screening Center, 2008).
# The whole screen tested about 200,000 compounds, of which about 18,000 (9%) were called active. The sample as a whole holds a higher share of actives than the screen did. A number with no mark means an inactive call. Rule as the data show it: active = inhibition above about 50%; inactive = the rest.
# Experiment: Leishmania major promastigote growth inhibition, primary screen (AID 1063);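 also: promastigotes grown with compound for 44 hours at 28 °C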
# Conditions: Leishmania major promastigotes, resazurin fluorescence viability; at 10 µM; stronger effect = higher value
row,SMILES,inhibition
1,COc1ccc(C2CC(c3ccc(Cl)cc3Cl)Nc3nc(N)nn32)cc1OC (configuration not stated),-5%
2,CCCCOc1ccc(N(CC(=O)NC(C)C)C(=O)CCC(=O)Nc2ccccn2)cc1,0.57%
3,CC(=O)c1cnc(-c2ccccc2)s1,-5.94%
4,CCN1/C(=C/c2ccc3ccc(C)cc3[n+]2CC)Sc2ccccc21,100% (active)
5,CN(C)CCCN1C(=O)CSC1c1ccc([N+](=O)[O-])cc1 (configuration not stated),46.8%
6,Cc1ccccc1NC(=O)CSC1=NCCN1,-2.55%
7,N=C1C(c2nc3ccccc3[nH]2)=C(O)CN1NC(=O)c1c[nH]c2ccccc12,-3.91%
8,CC1(c2cccc([N+](=O)[O-])c2)CC(C)(C)N(C(=O)c2ccccc2)c2ccccc21 (configuration not stated),22.4%
9,O=C(c1cccc([N+](=O)[O-])c1)N1CCN(C(=O)c2ccco2)CC1,0.98%
10,CCOc1ccc(N2CC(C(=O)NCCN3C(=O)S/C(=C\c4cccnc4)C3=O)CC2=O)cc1 (configuration not stated),-4.79%
11,Cc1ccc(-n2c(SCC(=O)NCc3ccc4c(c3)OCO4)nnc2-c2cccnc2)c(C)c1,7.56%
12,CC(C)N(C)C(=O)CCc1nnc(CCc2c[nH]c3ccccc23)o1,-3.38%
13,CCOC(=O)c1ccc(NC(=O)C2CC(=O)Nc3nc4ccccc4n32)cc1 (configuration not stated),-4.72%
14,CC(=O)Nc1ccc(-c2csc(NC(=O)Nc3ccccc3)n2)cc1,58.2% (active)
15,CC1CCCN(S(=O)(=O)c2ccc(C(=O)Nc3nnc(-c4ccncc4)o3)cc2)C1 (configuration not stated),12.2%
16,O=C(NC1CCN(Cc2ccccc2)CC1)c1c(F)cccc1F,21.7%
17,O=C(NCc1cccnc1)c1cccnc1Sc1ccc(Cl)cc1,84.6% (active)
18,Cc1cccc(/C=N/NC(=O)CNc2cccc3ccccc23)n1,1.6%
19,OC(CNCC1CCCO1)Cn1c2ccc(Br)cc2c2cc(Br)ccc21 (configuration not stated),101% (active)
20,COc1cc(/C=N/Nc2ccc(C)cc2)cc(Br)c1O,-20.7%
21,O=C1/C(=C/c2ccc3c(c2)OCO3)CCC/C1=C\c1ccc2c(c1)OCO2,39.8%

row,SMILES,inhibition
1,Cc1cc([N+](=O)[O-])ccc1NCc1cccc([N+](=O)[O-])c1,-1.47%
2,CCCc1cc(=O)[nH]c(SCC(=O)N2CCN(S(=O)(=O)c3ccc(C)cc3C)CC2)n1,63% (active)
3,CCOC(=O)CNC(=O)/C(=C\c1ccc(F)cc1)NC(=O)c1ccccc1,-2.16%
4,COc1cccc(CC2(CO)CCCN(CC3=Cc4cc(OC)ccc4OC3)C2)c1 (configuration not stated),-1.53%
5,CN(CC(=O)NCCc1ccccc1)S(=O)(=O)c1cnc[nH]1,57.7% (active)
6,Cc1cccc(N(CC(=O)N2CCOCC2)S(C)(=O)=O)c1,0.32%
7,COc1ccc(CCNC(=O)CN(c2ccccc2)S(C)(=O)=O)cc1OC,-7.09%
8,C=CCc1ccc(OCC(O)CN2CCN(Cc3ccccc3)CC2)c(OC)c1 (configuration not stated),87.8% (active)
9,O=C(c1cccs1)N1CCN(C(=O)N2CCOCC2)CC1,-6.96%
10,O=C(NNC1=C(C(=O)C(F)(F)F)CCC1)c1ccncc1,-0.87%
11,Cc1cccc(-n2c(C)cc(/C=N\NC(=O)c3cccs3)c2C)c1,17.2%
12,COc1ccccc1N(C(=O)Cn1nnc2ccccc21)C(C(=O)NCc1ccco1)c1ccc(C)o1 (configuration not stated),-2.13%
13,Cc1cc(NC(C)C)n2c(nc3ccccc32)c1C#N,0.11%
14,Cc1ccc(-c2nnn(CC(=O)N(Cc3ccco3)C(C(=O)NC(C)(C)C)c3ccncc3)n2)o1 (configuration not stated),4.2%
15,Cc1nc2ccccc2cc1C(=O)N/N=C/c1ccc([N+](=O)[O-])cc1,-3.55%
16,O=C(NCc1nnc(SCC(=O)N2CCCc3ccccc32)o1)c1ccccc1F,-5.95%
17,Cc1nc(-c2ccccc2)sc1C(=O)/C=C/c1ccccc1,48.9%
18,O=C(/C=C/c1ccccc1)c1ccccc1O,9.25%
19,Cc1cccc(NC(=O)c2cc([N+](=O)[O-])ccc2N2CCN(C)CC2)c1,-0.64%
20,COC(=O)c1c(CCl)noc1C(=O)NC(C)C,100% (active)
21,COC(=O)Cn1c(=NC(=O)c2cc(OC)c(OC)c(OC)c2)sc2cc(OC)ccc21,55.3% (active)

row,SMILES,inhibition
1,Cc1ccccc1C(OCC(O)CN1CCCCC1CCO)c1ccccc1 (configuration not stated),99.7% (active)
2,CC(C)(C)NC(=O)NC(=O)COC(=O)Cc1c(F)cccc1Cl,2.42%
3,CC1=C(C(N)=O)C(c2sccc2C)n2nnnc2N1 (configuration not stated),-2.53%
4,OCCCC1CCCCN1Cc1nc(Cc2ccccc2Cl)no1 (configuration not stated),-4.56%
5,Cc1ccc(NC(=O)CC(=O)Nc2ccc(C)cc2)cc1,-5.48%
6,O=C(Cc1c[nH]c2ccccc12)OCCOC(=O)Cc1c[nH]c2ccccc12,94.7% (active)
7,O=C(COC(=O)c1ccc(O)cc1)Nc1nccs1,3.69%
8,O=C(O)CCn1c(SCc2cc(=O)n3ccccc3n2)nc2ccsc2c1=O,-0.88%
9,CCN(CC)CCOCCOc1ccc(Cl)c2ccccc12,99.7% (active)
10,CN(C)S(=O)(=O)c1cccc(NC(=S)NCc2ccc3c(c2)OCO3)c1,-0.11%
11,O=C(CC(=O)N/N=C\c1ccc(F)cc1)NCCc1ccccc1,-0.64%
12,COc1ccc(-c2nc(N)sc2C2(O)C(=O)Nc3c(Br)cc(F)cc32)cc1OC (configuration not stated),-2.63%
13,CS(=O)(=O)N(CC(O)Cn1c2ccccc2c2ccccc21)c1cccc2ccccc12 (configuration not stated),100% (active)
14,Cc1[nH]c2c(C(=O)N3CCCC(CCC(=O)NCc4ccccc4F)C3)cccc2c1C (configuration not stated),3.43%
15,Cc1nn(-c2ccccc2)c(C)c1/C=N/NC(=O)CSc1nc2ccccc2c(=O)n1-c1ccccc1,14.7%
16,COC(=O)CCNc1ccc2c(c1)OCCO2,-0.44%
17,CSc1ccccc1C(=O)NCc1ccccc1,-0.25%
18,Cc1cccc(N=C2NN=C(c3c[nH]c4ccccc34)CS2)c1,64.9% (active)
19,O=C(CCN1C(=O)c2ccccc2C1=O)Nc1ccncc1,-8.03%
20,Cc1ccc(S(=O)(=O)NCCc2nnc3ccc(SCc4cccnc4)nn23)cc1,-6.61%
